# In the library only some 2.9% were active in any assay of this set; here they are far more common.
# PAFAH2 FP inh: PAFAH2 enzyme inhibitors, primary screen, biochemical, fluorescence polarization, human. recombinant PAFAH2, FP-rhodamine activity probe. AID 492956, 2010. Platelet-activating factor acetylhydrolase 2, cytoplasmic (Homo sapiens), Q99487. actives 0.99% (n = 340,000). inhibition, % at 3.39 µM;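 active = inhibition above the mean over all tested compounds plus 3 SD, cut at about 30% in these data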;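 note: inhibitors block probe labeling of enzyme so polarization drops; 0% = enzyme with DMSO and 100% = wells lacking PAFAH2 protein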
# PAFAH1B2 inh: PAFAH1B2 enzyme inhibitors, primary screen, biochemical, fluorescence polarization, human; actives 1.2% (n = 340,000); recombinant PAFAH1B2, FP-rhodamine activity probe; Platelet-activating factor acetylhydrolase IB subunit alpha2 (Homo sapiens), P68402; inhibition, % at 3.39 µM;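 active = inhibition above the mean of all tested compounds plus 3 SD, cut at about 24% in these data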;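 note: 0% = enzyme with DMSO and 100% = wells lacking PAFAH1B2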
# Target sequence (P68402 whole entry, looked up): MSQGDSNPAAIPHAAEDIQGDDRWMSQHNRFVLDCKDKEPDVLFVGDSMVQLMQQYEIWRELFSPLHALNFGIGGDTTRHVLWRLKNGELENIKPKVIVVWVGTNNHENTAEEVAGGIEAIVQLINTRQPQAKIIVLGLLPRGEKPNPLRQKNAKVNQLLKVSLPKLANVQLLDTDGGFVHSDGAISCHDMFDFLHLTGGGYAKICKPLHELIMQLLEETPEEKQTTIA
# EBNA-1 inhibitor: EBNA-1 DNA-binding inhibitors, primary screen, biochemical, fluorescence polarization | actives 0.34% (n = 300,000) | inhibition, % at 14.8 µM | AID 1950, 2009; in the data active = inhibition above about 28%
# rCAG binder: binders of r(CAG) RNA repeats, primary screen, biochemical, fluorescence | actives 1.3% (n = 370,000) | r(CAG) RNA repeat, TO-PRO-1 dye displacement fluorescence | inhibition, % at 3 µM | AID 651821, 2012;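 active = inhibition above the plate cutoff, the mean of all test compounds on that plate plus 3 SD, cut at about 35% in these data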;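 note: 0% = DMSO alone and 100% = 100 µM mitoxantrone as full dye displacement; higher means more dye released from RNA so lower well fluorescence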
# PAFAH1B3 inh: PAFAH1B3 enzyme inhibitors, primary screen, biochemical, fluorescence polarization, human | actives 0.28% (n = 340,000) | recombinant PAFAH1B3, FP-rhodamine probe | inhibition, % at 3.39 µM | Platelet-activating factor acetylhydrolase IB subunit alpha1 (Homo sapiens), Q15102 | AID 492972, 2010;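 active = inhibition above the screen-wide average of all tested compounds plus 3 SD, cut at about 25% in these data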;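 note: 0% = enzyme with DMSO only and 100% = wells lacking PAFAH1B3 protein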
# Target sequence (Q15102 whole entry, looked up): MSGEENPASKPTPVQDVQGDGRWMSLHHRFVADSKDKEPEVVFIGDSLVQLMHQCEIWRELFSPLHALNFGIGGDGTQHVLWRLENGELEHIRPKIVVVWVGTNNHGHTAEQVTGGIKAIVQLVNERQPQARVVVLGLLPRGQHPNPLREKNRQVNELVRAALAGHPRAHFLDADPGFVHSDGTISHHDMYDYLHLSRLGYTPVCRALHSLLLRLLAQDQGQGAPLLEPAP
# ZTA counter: ZTA (EBV) inhibition in EBNA-1 counter-screen | ZTA-DNA binding, fluorescence polarization | inhibition, % at 11 µM | P03206 | actives 0.15% (n = 320,000); in the data active = inhibition above about 33%
# Target sequence (P03206 whole entry, looked up): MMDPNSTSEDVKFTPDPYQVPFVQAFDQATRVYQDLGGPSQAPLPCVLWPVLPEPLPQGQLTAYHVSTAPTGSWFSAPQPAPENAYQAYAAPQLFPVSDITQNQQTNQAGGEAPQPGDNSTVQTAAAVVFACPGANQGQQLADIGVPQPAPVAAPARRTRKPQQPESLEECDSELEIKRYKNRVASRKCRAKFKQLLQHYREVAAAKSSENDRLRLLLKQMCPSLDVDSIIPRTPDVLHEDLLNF
# EBNA-1 confirm: EBNA-1 DNA-binding inhibitors, retest, confirmation, biochemical, fluorescence polarization, triplicate; inhibition, % at 14.8 µM; shares compounds with EBNA-1 inhibitor; Recombinant EBNA-1 DBD, Cy5-DNA fluorescence polarization; actives 35% (n = 830);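 active = mean inhibition across replicates above a set limit taken from the earlier primary screen, cut at about 28% in these data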;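 note: plate controls were EBNA-1 protein with DMSO for no effect and wells lacking EBNA-1 for full effect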
# ZTA DNA inh trip: EBV Zta DNA binding inhibitors, counter-screen for EBNA-1 inhibitor project, biochemical, fluorescence polarization, triplicate | shares compounds with EBNA-1 inhibitor | Zta-ZRE DNA binding, Cy5 fluorescence polarization | inhibition, % at 11.1 µM | 830 tested, under 10 active;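 active = mean inhibition over triplicates above a set limit taken from the primary EBNA-1 screen, cut at about 37% in these data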;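 note: purified full length Zta protein with Cy5 labeled ZRE DNA probe; 0% = Zta with DMSO and 100% = wells lacking Zta protein; inhibitors lower polarization by freeing the labeled DNA probe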
# * = called active by the depositor; . = no result given; + = active, no number.
SMILES,PAFAH2 FP inh,PAFAH1B2 inh,EBNA-1 inhibitor,rCAG binder,PAFAH1B3 inh,ZTA counter,EBNA-1 confirm,ZTA DNA inh trip
COc1ccc(CNC(=O)CCCCCn2c(SCC#N)nc3cc4c(cc3c2=O)OCO4)cc1,-1.9,-1.4,38.3*,-0.7,4.8,8.0,5.8,12.4
COc1ccc(C(=O)Nc2ccc(C3(C#N)CCCC3)cc2)cc1,11.2,7.5,55.8*,-2.2,1.1,17.8,13.5,1.9
CCCCNC(=O)C[C@@H]1C(=O)N(Cc2ccc(OC)cc2)C2=CCN(C(=O)OC(C)(C)C)C[C@]21C(=O)OCC,.,.,.,-1.9,.,.,.,.
COc1ccc(-c2ccc(C#N)c(SCC(=O)NCc3ccco3)n2)cc1OC,-0.5,-0.4,45.0*,5.3,-6.0,-5.5,41.5*,0.5
Cc1ccc(C(=O)O/N=C(\c2ccccc2)c2ccncc2)cc1,.,.,-0.2,-2.9,.,0.7,.,.
O=C(O)COc1ccc2nsnc2c1Cl,2.4,-0.5,-2.0,5.0,6.4,6.2,.,.
O=C(COC(=O)c1cc(Br)ccc1O)Nc1ccc2c(c1)OCCO2,3.6,1.9,49.4*,6.2,10.4,5.8,21.6,0.8
O=[N+]([O-])c1ccc(-c2csc(N/N=C/c3cccnc3)n2)cc1,-1.6,6.6,7.4,12.2,9.8,5.7,.,.
CCc1cc(=O)oc2c3c(cc(OCC(=O)N[C@H](C(=O)O)[C@H](C)CC)c12)OC(C)(C)CC3,51.9*,16.7,3.3,28.9,-5.3,-5.4,.,.
CC1CCN(C(=O)c2ccc(SCc3ccccc3F)c([N+](=O)[O-])c2)CC1,-2.6,1.5,37.9*,-1.6,3.9,-6.0,.,.
CCNc1ccc(C(=O)Nc2ccc3nc(C)sc3c2)cc1[N+](=O)[O-],-4.3,-3.1,0.4,2.8,3.8,-2.8,.,.
CC1CCCCC1NC(=O)C1CCC(CNS(=O)(=O)c2ccccc2)CC1 (stereo unspecified),-1.6,4.5,30.9*,1.4,9.1,-2.7,9.3,6.4
NC(=O)c1cc(NC(=O)CCCc2nc3ccccc3s2)cc(C(N)=O)c1,1.9,3.1,-3.2,-0.9,2.9,2.0,.,.
CC(=O)Nc1ccc(/C=C/c2nc(-c3ccccc3O)n[nH]2)cc1,-4.1,-1.3,44.5*,16.7,11.2,1.0,-6.3,1.4
COc1ccc(N=Cc2c(O)n(-c3ccc(OC)cc3)c(=O)c3ccccc23)cc1,11.6,1.3,65.2*,-0.5,3.9,9.0,55.7*,8.5
COc1ccc([C@H]2[C@H](C(=O)C(C)(C)C)N3N=Cc4ccccc4C3[C@]23N=C(c2ccccc2)OC3=O)cc1 (stereo partly specified),-0.4,3.5,-22.8,9.4,4.0,-6.6,.,.
CCOC(=O)c1c(C)[nH]c(C(=O)OCC(=O)Nc2ccc(OC)c(Cl)c2)c1C,-14.8,-4.8,94.4*,-2.0,-15.3,21.7,31.5*,-5.4
O=C(CNC(=O)c1ccc(-c2ccccc2)cc1)OCc1c(F)cccc1Cl,4.6,12.1,43.9*,0.5,7.9,-16.5,76.0*,-12.4
CC(=O)c1c(C)[nH]c(C(=O)OCC(=O)c2ccc(Br)cc2)c1C,.,.,.,4.5,.,.,.,.
COc1ccccc1C(=O)Nc1nnc(-c2ccc(F)cc2)s1,-4.5,0.2,+,3.7,7.6,3.2,4.0,1.3
CCN(CC)S(=O)(=O)c1ccc(N2CCCC2)c(NC(=O)CSCc2c(C)noc2C)c1,.,.,.,4.3,.,.,.,.
COc1ccc(N2CCN(C(=S)Nc3ccc(F)cc3)CC2)cc1,-4.3,-1.7,34.5*,-0.8,-2.4,-17.0,25.2,7.2
COc1ccc2c(c1)[nH]c1c(=O)n(Cc3ccco3)cnc12,3.7,2.7,37.2*,2.1,0.1,5.0,-1.9,-12.6
COc1cc(-c2nc3n(n2)C(c2cccc(OC)c2OC)C2=C(CCCC2=O)N3)cc(OC)c1OC (stereo unspecified),2.9,4.4,84.5*,1.2,14.7,3.3,111.5*,0.3
CCCCCCCCCCCCN1[C@@H](CC(=O)O)c2cc(C(F)(F)F)ccc2S1(=O)=O,11.0,23.4,11.7,27.8,3.3,-7.3,.,.
SMILES,PAFAH2 FP inh,PAFAH1B2 inh,EBNA-1 inhibitor,rCAG binder,PAFAH1B3 inh,ZTA counter,EBNA-1 confirm,ZTA DNA inh trip
COc1ccc(-c2csc(NC(=S)NC(=O)c3ccc(S(=O)(=O)N(C)C)cc3)n2)cc1OC,-8.6,1.7,46.2*,7.3,1.3,14.7,58.7*,41.5*
COc1ccc(N2CCN(C(=S)Nc3cc(C)cc(C)c3)CC2)cc1,5.9,3.3,11.7,-1.0,4.6,11.6,.,.
CC(=O)Nc1ccc(N/C=C/C(=O)c2ccco2)cc1,-4.4,2.9,-1.3,2.6,-4.0,0.0,.,.
O=C(O)C1C(c2ccccc2)C(C(=O)OCCCO)C1c1ccccc1 (stereo unspecified),-4.0,1.9,-3.0,3.8,-2.2,-1.6,.,.
O=c1cc(O)nc(SCc2ccc(Cl)cc2)[nH]1,-1.8,56.5*,-3.5,16.7,11.2,-6.2,.,.
CCN(CC)C(=O)CC[C@H]1CC[C@]2(CCCN(Cc3ccc(N(C)C)cc3)C2)O1,.,.,.,2.4,.,.,.,.
COc1ccc(NC(=O)Nc2ccccc2F)cc1Cl,8.9,3.2,88.8*,4.2,3.6,-22.1,22.1,13.6
COc1ccc(-n2c(SCC(=O)NCCCN3CCCC3=O)nnc2C(C)N2CCCCC2)cc1 (stereo unspecified),1.4,2.6,41.0*,-6.3,1.6,-2.9,2.2,0.3
Cc1cc(C)c2cc(C#N)c(SCC(=O)Nc3ccc4c(c3)OCO4)nc2c1,5.7,2.9,32.1*,1.8,2.7,-1.6,49.5*,0.9
CCCCOc1ccc(C(=O)Nc2ccc(C)cc2[N+](=O)[O-])cc1,4.9,5.3,34.1*,0.2,6.1,-4.6,1.0,7.4
CC(c1ccccc1)c1nnc(NC(=O)Nc2ccccc2F)s1 (stereo unspecified),2.4,9.4,.,9.9,5.6,.,.,.
COc1ccc(NC(=O)Nc2ccc(OC)cc2)cc1,-1.4,-4.8,54.5*,-0.2,-0.5,4.3,32.3*,0.2
CCCCCCCCN1C(=O)[C@@H](CC(=O)NCCCN2CCCC2=O)C[C@@]2(C(=O)OC)C1=C[C@H](COCc1ccccc1)O[C@@H]2C,.,.,.,3.9,.,.,.,.
Cc1nc(-c2ccccc2)nc2[nH]c(-c3ccccc3)cc(=O)c12,8.5,-6.6,27.6*,4.0,-5.2,-4.6,18.2,-3.2

# Compound activity from PubChem BioAssay.
